Experimental data taken from ChEMBL document CHEMBL3988442, “University of Dundee, Small-Polar-MMV Screening Library” (2021).
The campaign covered roughly 69,000 compounds. About 950 (1.4%) showed an effect of 50% or more. The list comes from a sample in which strong results are over-represented; it also holds similar structures and randomly drawn compounds.

The compounds below were run on Mycobacterium tuberculosis (assay: Cornell M. t heat shock assay; further: in the data most compounds retested in dose-response had high values).
Format: functional, organism-based
Set-up: dose or concentration left out as unconfirmed
With `Cn1nc(CN2CCCCC(N)C2)c2c(Cl)cccc21` (stereo not drawn) the “Percent Effect” value was -3.376%.
For `Cc1cnn(C2CN(Cc3noc(-c4ccccc4)n3)C2)c1`, the “Percent Effect” value was 31.69%.
With `COCCN1CCC2(C1)c1ccccc1S(=O)(=O)N2C.O=C(O)C(F)(F)F` (stereo not drawn) the “Percent Effect” value was 24.71%.
In the case of `O=S(=O)(NCCCN1CCCC1)c1cc(F)cc(F)c1`, the “Percent Effect” value is reported as -10.46%.
With `CCN(CC)CCN1CC[C@H]2OCC[C@@]2(C(=O)N2CCOCC2)C1.O=C(O)C(F)(F)F.O=C(O)C(F)(F)F` the “Percent Effect” value was 6.776%.
In the case of `Cc1cc(N[C@@H](CO)c2ccccc2)n2nc(C)c(C)c2n1`, the “Percent Effect” value is reported as 11.1%.
`COc1ccc(Cn2c(C3CCNCC3)cc3cccnc32)cc1.Cl` was tested, and the “Percent Effect” value was 2.964%.
For `O=C(C1CCC1)N1C[C@@H]2CN(Cc3ccncc3)C(=O)[C@@H]2C1.O=C(O)C(F)(F)F`, the “Percent Effect” value was 6.384%.
For `CCN1C(=O)CC[C@]12CC[C@@H](NC(=O)NCc1cccnc1)CC2.O=C(O)C(F)(F)F`, the “Percent Effect” value was 4.335%.
For `Cc1ccc(C(=O)N2CCC3(CCCN(c4ncc(F)cn4)C3)C2)cn1.O=C(O)C(F)(F)F` (stereo not drawn), the “Percent Effect” value was 10.32%.
For `O=C(O)C(F)(F)F.O=C(c1ccncc1F)N1CC[C@@H]2OC(COCC3CC3)CC[C@@H]21` (stereo partly drawn), the “Percent Effect” value was -24.6%.
For `COCCN1C[C@@H]2[C@@H](OC)CCN(Cc3ccsc3)[C@@H]2C1.O=C(O)C(F)(F)F.O=C(O)C(F)(F)F`, the “Percent Effect” value was -56.24%.
For `CC(C)CN1Cc2nc(N3CCCC3)ncc2C1=O`, the “Percent Effect” value was -13.83%.
In the case of `CC(C)(C)c1nc(CNC2CCCN(c3cccnn3)C2)no1` (stereo not drawn), the “Percent Effect” value is reported as 53.11%.
`CCCC(=O)N(CCCN1CCOCC1)c1nc2c(C)c(C)ccc2s1.Cl` was tested, and the “Percent Effect” value was 46.86%.
For `Cc1nnc(N2CCCC3(CN(Cc4nccs4)CCO3)C2)o1.O=C(O)C(F)(F)F.O=C(O)C(F)(F)F` (stereo not drawn), the “Percent Effect” value was -34.51%.
With `COc1cc(CN2CCCC2)ccc1OC12CCCN(CC1)C2` (stereo not drawn) the “Percent Effect” value was -26.73%.
For `CC(C)Cc1cc(CN2C[C@H]3CC[C@@H]2CN(Cc2cscn2)C3)n[nH]1`, the “Percent Effect” value was 107.7%.
For `COc1ccccc1N1CCC(NCc2c(C)noc2C)C1` (stereo not drawn), the “Percent Effect” value was -23.49%.
For `COc1ccc2c(c1)CN(Cc1nc3ccsc3c(=O)[nH]1)CC2`, the “Percent Effect” value was 63.99%.
In the case of `COc1cc(C(=O)Nc2nc(C)no2)cc(Cl)c1OC`, the “Percent Effect” value is reported as 101%.
`CN(C)C(c1ccccn1)[C@H]1CC[C@H](CNC(=O)CC2CCCC2)CC1` (stereo partly drawn) was tested, and the “Percent Effect” value was -9.462%.
With `CCC(CNC(=O)c1ccccc1Br)N1CCc2ccccc2C1` (stereo not drawn) the “Percent Effect” value was -2.045%.
`COc1cccc(-c2cc(NCc3nccn3C)n(C)n2)c1` was tested, and the “Percent Effect” value was 1.129%.
`Cn1ccc(CN2CCCC23CCN(Cc2nccn2C)CC3)n1.O=C(O)C(F)(F)F.O=C(O)C(F)(F)F` was tested, and the “Percent Effect” value was 9.444%.
With `CC(=O)N1N=C(c2ccccc2)OC1C(=O)NCCN(C(C)C)C(C)C` (stereo not drawn) the “Percent Effect” value was 73.05%.
For `CCCc1nc(N2CCN(CC)CC2)c2c(n1)c(C)nn2CC`, the “Percent Effect” value was -31.53%.
`CCOC1COC2(CCN(C(=O)c3cccc(C)n3)CC2)C1.O=C(O)C(F)(F)F` (stereo not drawn) was tested, and the “Percent Effect” value was 18.32%.
With `CCc1c(C)nc(-n2nc(-c3cccs3)cc2N)[nH]c1=O` the “Percent Effect” value was 106.4%.
With `O=C(O)C(F)(F)F.O=C([C@@H]1C[C@@H]2CCN(Cc3ccoc3)C[C@H]2O1)N1CCCC1` the “Percent Effect” value was 5.199%.
With `COc1cc(N2C[C@H]3CCC[C@@H](CN(C)C)[C@H]3C2)ncn1.O=C(O)C(F)(F)F` the “Percent Effect” value was -30.27%.
`CCOCC1CN(C2CCCC2)Cc2cnn(CC3CCOCC3)c21.O=C(O)C(F)(F)F.O=C(O)C(F)(F)F` (stereo not drawn) was tested, and the “Percent Effect” value was -13.36%.
`COCCN1CCCC2(CCC(=O)N2Cc2cccnc2)C1.O=C(O)C(F)(F)F` (stereo not drawn) was tested, and the “Percent Effect” value was -18.4%.
For `CNC(=O)c1ccc2c(c1)C1(CCN(CCOC)CC1)C(=O)N2.O=C(O)C(F)(F)F`, the “Percent Effect” value was -17.93%.
For `COCCCNC(=O)CN(C)C(=O)c1ccccc1O`, the “Percent Effect” value was -10.97%.
In the case of `Cc1nc(C)n(CC2CCCN(c3ncnc4ccsc34)C2)n1` (stereo not drawn), the “Percent Effect” value is reported as 56.12%.
`COC(=O)c1cccc(S(=O)(=O)Nc2ncc(C)s2)c1` was tested, and the “Percent Effect” value was 1.16%.
For `Cc1ccc2c(c1)CCC21CCN(C(=O)CN(C)C)CC1.O=C(O)C(F)(F)F`, the “Percent Effect” value was -22.19%.
With `CCOC1COC2(CCN(CC3CCOCC3)CC2)C1.O=C(O)C(F)(F)F` (stereo not drawn) the “Percent Effect” value was -19.84%.
In the case of `O=C(Cc1ccsc1)N1CCC(n2nc(-c3ccco3)ccc2=O)CC1`, the “Percent Effect” value is reported as 50.48%.
For `CC(C)(C)C(=O)NC(c1nccs1)C1CCN(CC2CCCCC2)CC1.Cl` (stereo not drawn), the “Percent Effect” value was 4.524%.
For `CCOCCNC1(c2ccc(Cl)cc2)CCOCC1`, the “Percent Effect” value was 12.33%.
With `Cc1oncc1C(=O)N[C@@H]1CN(C2CCC2)C[C@@H]2CCCO[C@@H]21.O=C(O)C(F)(F)F` the “Percent Effect” value was 25.58%.
`COc1cc(Cl)cc(CN2CCCC(N3CCCC3)C2)c1OC` (stereo not drawn) was tested, and the “Percent Effect” value was 98.75%.
With `CO[C@H]1C[C@@H]2CN(C(=O)c3cc4ccc(F)cc4[nH]3)C[C@@H]2C1` the “Percent Effect” value was 35.64%.
`Cc1cccc(CN2CC[C@H]3[C@@H]2CC(=O)N3CC2CC2)n1.O=C(O)C(F)(F)F` was tested, and the “Percent Effect” value was -9.975%.
In the case of `c1cnn(CCNCc2csc(-c3ccsc3)n2)c1`, the “Percent Effect” value is reported as 52.72%.
`Clc1cncc(N2CCCC2c2nnc3n2CCCCC3)n1` (stereo not drawn) was tested, and the “Percent Effect” value was -7.126%.
`Cc1cccn2cc(CN3CCCC(c4noc(C5CC5)n4)C3)nc12` (stereo not drawn) was tested, and the “Percent Effect” value was 100.9%.
For `Cc1oncc1C(=O)NCc1cc(=O)n2c(n1)CN(C(C)C)CCC2.O=C(O)C(F)(F)F`, the “Percent Effect” value was -32.5%.
For `COc1ccc(C(C)N(C)Cc2c(C3CC3)[nH]c3ncccc23)cc1.Cl` (stereo not drawn), the “Percent Effect” value was -15.93%.
In the case of `Cc1ccc(CN(CCCO)Cc2nc3ccccc3[nH]2)s1`, the “Percent Effect” value is reported as -17.57%.
In the case of `O=C(c1ccon1)N1CCc2ncnc(NCc3cccnc3)c2CC1`, the “Percent Effect” value is reported as 1.572%.
With `Cc1ccc(N2CC[C@H]3O[C@H](C(=O)N4CCCCO4)CC[C@H]32)nn1.O=C(O)C(F)(F)F` the “Percent Effect” value was 36.81%.
For `O=C(NCc1ccccn1)[C@]12COC[C@H]1CN(Cc1cccnc1)C2.O=C(O)C(F)(F)F.O=C(O)C(F)(F)F.O=C(O)C(F)(F)F`, the “Percent Effect” value was -8.191%.
`COc1ccc(CN2C[C@H]3CN(c4ccsc4)C(=O)[C@H]3C2)cc1.O=C(O)C(F)(F)F` was tested, and the “Percent Effect” value was 16.76%.
For `COCCN1CCC(c2nc3ccc(NC4CCC4)cn3n2)CC1.O=C(O)C(F)(F)F`, the “Percent Effect” value was 43.84%.
In the case of `CN1CCc2nc(C3CCN(C(=O)CCC4CCCC4)CC3)ncc2C1`, the “Percent Effect” value is reported as 104.5%.
`NC[C@H]1CC[C@H](C(NC(=O)c2ccccn2)c2ccccn2)CC1` (stereo partly drawn) was tested, and the “Percent Effect” value was 11.19%.
For `CCc1onc(C)c1C(=O)N1CCN(c2ncc3c(n2)CCOC3)CC1.Cl`, the “Percent Effect” value was -10.25%.
With `COCC(=O)N1CCOCC2(CCN(Cc3cccs3)C2)C1.O=C(O)C(F)(F)F` (stereo not drawn) the “Percent Effect” value was -21.04%.
`Cn1cnc2c1CCN(Cc1csc(-c3ccc(F)cc3)n1)C2` was tested, and the “Percent Effect” value was 1.572%.
In the case of `Cl.O=C(C1CC1)N1CCOC2(CCNCC2)C1`, the “Percent Effect” value is reported as 27.3%.
For `CNc1cc(C2CN(Cc3scnc3C)CCO2)nc(C)n1` (stereo not drawn), the “Percent Effect” value was 67.88%.
With `O=C(O)C(F)(F)F.O=C1[C@H]2CN(CC3CC3)C[C@H]2CN1c1ccsc1` the “Percent Effect” value was 20.81%.
In the case of `CCOCC1CN(CC2CCC2)Cc2nnn(CC3CC3)c21` (stereo not drawn), the “Percent Effect” value is reported as 57.51%.
In the case of `Cc1ccc(C2CCCCCN2Cc2cn(C)nc2C)s1` (stereo not drawn), the “Percent Effect” value is reported as 11.6%.
With `COc1ccc(CNCC(C)Oc2ccccn2)cc1.Cl` (stereo not drawn) the “Percent Effect” value was -11.53%.
In the case of `Cl.O=C(c1ccnc(C2CCNCC2)c1)N1CCCOCC1`, the “Percent Effect” value is reported as -3.625%.
`CCC1=N[C@@]2(CC[C@@H]3CN(Cc4ccc(F)cc4)C[C@@H]32)C(=O)N1C.O=C(O)C(F)(F)F` was tested, and the “Percent Effect” value was 6.299%.
In the case of `CNC(=O)NC(=O)CCN1CCN(c2nccs2)CC1`, the “Percent Effect” value is reported as 23.87%.
For `COCCn1cc2c(n1)C(CNCc1cccc(OC)c1)OCC2.O=C(O)C(F)(F)F` (stereo not drawn), the “Percent Effect” value was -15.92%.
`CN(C)CC(=O)N1CCC2(CCc3cc(-c4cccnc4)ccc32)CC1.O=C(O)C(F)(F)F.O=C(O)C(F)(F)F` was tested, and the “Percent Effect” value was 53.15%.
`CCCC(O)CN1CCC(=O)N(CCOC)Cc2cc3c(cc21)OCO3` (stereo not drawn) was tested, and the “Percent Effect” value was 26.79%.
In the case of `Cc1nn(C)c(C)c1S(=O)(=O)N1C[C@@H]2C[C@@H](C)O[C@@H]2C1.O=C(O)C(F)(F)F`, the “Percent Effect” value is reported as 3.558%.
For `COc1ccc(CNc2c(C)nn(C(C)C)c2C)cc1OC.Cl`, the “Percent Effect” value was 12.96%.
`CCCc1cc(=O)n(CC(=O)NC(C)C)c(-n2nc(C)cc2C)n1` was tested, and the “Percent Effect” value was 96.11%.
`CN(C)C(C(=O)N1CCCC1)c1ccccc1F` (stereo not drawn) was tested, and the “Percent Effect” value was 12.45%.
For `Cc1ccccc1C(=O)N1CC[C@@H](N(C)C)[C@@H]1Cc1cnn(C)c1.O=C(O)C(F)(F)F`, the “Percent Effect” value was -16.62%.
`CCc1cc(=O)[nH]c(-n2nc(C3CC3)cc2NC(=O)C2CC2)n1` was tested, and the “Percent Effect” value was 103.7%.
For `CN(C)[C@@H]1CCN(C(=O)Cc2ccc(F)cc2)[C@H]1Cc1cnn(C)c1.O=C(O)C(F)(F)F`, the “Percent Effect” value was 10.95%.
For `Cl.Cl.NCC1CN(c2ncnc3[nH]cnc23)CCO1` (stereo not drawn), the “Percent Effect” value was -17.53%.
With `CCC(C)N1CCc2nc(N3CCCC3)nc(NC(C)C)c2C1` (stereo not drawn) the “Percent Effect” value was -2.093%.
With `CN1C(=O)CCC12CCCN(C(=O)c1ccncc1F)C2.O=C(O)C(F)(F)F` (stereo not drawn) the “Percent Effect” value was 38.17%.
In the case of `Nc1nc(CN2CCCC2Cn2cncn2)nc2ccccc12` (stereo not drawn), the “Percent Effect” value is reported as -4.506%.
`O=C(O)C1(Oc2cccc(F)c2)CCN(C2CCOCC2)CC1` was tested, and the “Percent Effect” value was 1.505%.
With `c1cncc(-c2nc3c(c(NCC4(c5ccncc5)CC4)n2)CCC3)c1` the “Percent Effect” value was -38.69%.
`COc1ccc(CN(C)[C@@H]2COC[C@H]2c2ccc(F)cc2)cc1.O=C(O)CC(O)(CC(=O)O)C(=O)O` was tested, and the “Percent Effect” value was -8.721%.
`Cc1nc(COCC2CN(C(N)=O)Cc3nccn3C2)cs1.O=C(O)C(F)(F)F` (stereo not drawn) was tested, and the “Percent Effect” value was -0.7889%.
For `Cc1[nH]c2ccccc2c1-c1ccnc(N[C@@H](C)CO)n1`, the “Percent Effect” value was -31.62%.
`COc1cc2c(cc1CNC(Cc1cccs1)c1nccs1)OCCO2.Cl` (stereo not drawn) was tested, and the “Percent Effect” value was 2.723%.
With `Cl.Oc1cc(C2CCNCC2)nc(-c2ccsc2)n1` the “Percent Effect” value was -3.533%.
In the case of `Cc1nc(Nc2nncs2)cc(C2CCCN2)n1.Cl` (stereo not drawn), the “Percent Effect” value is reported as 5.522%.
